Among the data in PubChem BioAssay (NCI) are growth values, retold here.

This is part of a sample that, as a whole, favours compounds with a hit. Of some 83,000 tested, about 20% had one in any assay.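 A percent growth of 40 corresponds to 60% growth inhibition; 0 means no net growth; -100 means all cells died. Active threshold: below 10.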 Unmarked numbers belong to inactive results. The source made the active and inactive calls.

What all share (test): NCI-60 one-dose screen, 48 h (100 = growth as untreated, 0 = no growth, -100 = all killed)
Holding throughout (settings): 10 µM unless noted

In assay [1] the test system is SR leukemia.
Assay [2] concerns RPMI-8226 leukemia.
The test system of assay [3] is OVCAR-8 ovarian.
Assay [4] deals with OVCAR-5 ovarian.
Assay [5] has as its system OVCAR-4 ovarian.
In assay [6] the test system is SK-OV-3 ovarian.
Assay [7] has as its system IGROV1 ovarian.
For assay [8], the system named is OVCAR-3 ovarian.
For assay [9], the system named is HS 578T breast.
In assay [10] the test system is NCI/ADR-RES ovarian.

Take `COc1ccc(C(=O)c2cc3c(N)c(C(=O)Nc4cccc(Cl)c4)sc3nc2C)cc1`: the growth in assay [1] was -18.2% (active); in assay [2], 9.77% (active); in assay [3], 27.1%; in [4], 49.3%; in [5], 49.5%; in [6], 44%. Besides, the growth in assay [7] was 47.9%; in assay [8], 0.514% (active); in assay [9], 18.5%.

For `Fc1ccc2nc3c(cc2c1)CSc1nnc(-c2ccc[nH]c2=S)n1N3`, the growth in assay [1] is 90.4%; in assay [2], 95.5%; in assay [3], 105%; in [4], 95.4%; in [5] it was 91.5%; in assay [6] it was 86.9%. Moreover, the growth in assay [7] was 86.7%; in assay [8], 109%; in [9], 96.3%.

With `O=C(NNc1nc(Cl)nc(N2CCN(C(c3ccccc3)c3ccccc3)CC2)n1)c1ccccc1`, the growth in [1] is -37.4% (active); in [2], 57.8%; in assay [3], 3.15% (active); in [4] it was 88.7%; in [5], -16.1% (active); in [6], 128%. Also, the growth was -92.6% (active) in [7], -90.5% (active) in assay [8] and 36.3% in assay [9].

For `COc1ccc(-c2nc(SCCC(C)C)nc(N/N=C(/C)c3ccc(C)cc3)c2C#N)cc1`, the growth in assay [1] was 91.2%; in assay [2], 88%; in [3], 88.1%; in assay [4], 85.4%; in assay [5], 103%; in [6] it was 95.7%. The growth was 84.7% in [7], 102% in assay [8] and 85.1% in assay [9].

In the case of `COc1ccc(-c2nc(N/N=C/c3c[nH]c4ccccc34)nc(N3CCOCC3)c2C#N)cc1`, the growth in [1] is -2.03% (active); in assay [2], 71.9%; in [3], 92.5%; in assay [4] it was 125%; in [5], 105%; in assay [6], 115%. The growth is 80.9% in assay [7], 90.4% in [8], 93.4% in [9] and 96.5% in assay [10].

As for `O=[N+]([O-])c1cccc(-c2nc(-c3ccc(Cl)cc3Cl)cn2-c2ccccc2)c1`, the growth is -65% (active) in [1]; 61.7% in assay [2]; -59.2% (active) in [3]; 12.1% in [4]; -93.3% (active) in assay [5]; 33.4% in assay [6]. The growth in assay [7] is 29.7%; in assay [8] it was -55.9% (active); in assay [9] it was -38.8% (active).

Take `CC(C)[N+](C)(CCOC(COc1ccccc1)COc1ccccc1)C(C)C`: the growth in assay [1] was 91.5%; in assay [2], 49.3%; in assay [3], 104%; in assay [4], 104%; in [5] it was 78.6%; in assay [6] it was 105%. The results for the growth in assay [7], in assay [8] and in assay [9] were 76.6%, 75.4% and 105%, respectively.

For the molecule `Clc1ccc(N2N=C(c3cccc(Nc4ccncc4)c3)CC2c2ccc3c(c2)OCO3)cc1` (stereo unspecified), the growth in [1] is 6.11% (active); in assay [2] it was 44.1%; in assay [3] it was 26.7%; in assay [4], 73.9%; in assay [5] it was 44.7%; in assay [6], 54.8%. The growth was 20.7% in assay [7], 23.5% in assay [8] and 68.9% in assay [9].

With `Cn1c(COC(=O)NCCc2ccccn2)nc2c(N3CCOCC3)nc(Cl)nc21`, the growth in [1] is 3.5% (active); in assay [2], -22.7% (active); in [3], 4.96% (active); in assay [4], -65% (active); in [5] it was -59.3% (active); in [6], 90.3%. Besides, the growth in assay [7] was -92.3% (active); in [8], -88% (active); in assay [9], -25% (active).

For the molecule `CC(=O)O[C@H]1CC[C@@]2(C)[C@@H](CC[C@@H]3[C@@H]2CC[C@@]2(C)[C@H]3CC[C@]2(O)C(C)=O)C1`, the growth in [1] was 91.8%; in assay [2], 88.1%; in assay [3], 109%; in assay [4], 97.7%; in [5] it was 102%; in assay [6], 103%. Also, the growth in assay [7] is 99.7%; in [8], 108%; in assay [9] it was 97.2%.

With `CCCCCCCCCCCCC1CCC/C=C\CCC(=O)O1` (stereo unspecified), the growth in assay [1] is 71.4%; in assay [2], 94%; in assay [3], 100%; in assay [4], 102%; in assay [5] it was 109%; in assay [6], 95.3%. Also, the growth in assay [7] was 102%; in [8] it was 102%; in assay [9], 107%.

Take `Cc1nc2sc(C(=O)Nc3ccccc3)c(N)c2cc1C(=O)c1ccc(C(F)(F)F)cc1`: the growth in assay [1] is 81.9%; in assay [2] it was 102%; in assay [3] it was 101%; in [4], 97.9%; in assay [5], 87.3%; in assay [6], 69.3%. For the same molecule, the growth was 101% in assay [7], 110% in assay [8] and 85.6% in assay [9].

As for `CCCCCCCCCCCCCCCC(=O)OC[C@@]1(O)C[C@@]23CC[C@@H]4C(C)(C)CCC[C@@]4(C)[C@@H]2CC[C@H]1C3`, the growth in [1] was 22.9%; in [2], 81.9%; in [3], 92.3%; in [4] it was 108%; in assay [5], 97.7%; in assay [6], 113%. For the same molecule, the growth is 107% in [7], 103% in assay [8] and 98.9% in assay [9].

With `Clc1nc(Nc2ccccc2)nc(Nc2ccccc2)n1`, the growth in assay [1] was 45.8%; in [2], 82.8%; in assay [3], 112%; in [4], 101%; in assay [5] it was 86.1%; in assay [6], 96.5%. In addition, the growth in [7] was 91.9%; in assay [8], 103%; in assay [9], 121%.

Consider `C[C@]12CCc3nc(Nc4cccc(O)c4)sc3C1=CC[C@@H]1[C@@H]2CC[C@]2(C)/C(=N\NC(N)=S)CC[C@@H]12`, for which the growth is 8.77% (active) in assay [1]; -22.2% (active) in assay [2]; 30.5% in assay [3]; 58.8% in [4]; 39% in [5]; 29.9% in assay [6]. Moreover, the growth was -35.5% (active) in assay [7], -54% (active) in assay [8] and -0.0546% (active) in [9].

Take `COc1cccc(-c2nc3occn3c2-c2ccnc(NCCCNS(=O)(=O)c3cccc(F)c3)n2)c1`: the growth in assay [1] is 107%; in assay [2], 68.1%; in assay [3], 72.2%; in assay [4], 135%; in assay [5], 71.9%; in [6] it was 86.3%. Also, the growth in assay [7] was 89%; in assay [8], 88.1%; in assay [9], 92.6%.

For the molecule `COc1ccc(/C(=C\c2ccccc2)C(=O)O)cc1OC`, the growth was 108% in assay [1]; 102% in assay [2]; 105% in [3]; 87.5% in [4]; 103% in assay [5]; 105% in assay [6]. For the same molecule, the growth is 96% in [7], 104% in assay [8], 97% in assay [9] and 93.8% in assay [10].

As to `O=C(c1ccccc1)N1N=C(c2ccc(-n3ccc(C(F)(F)F)n3)cc2)CC1c1ccc[nH]1` (stereo unspecified), the growth in assay [1] was 66.7%; in assay [2] it was 74.7%; in assay [3], 93.7%; in assay [4], 83.4%; in assay [5] it was 110%; in [6] it was 128%. Besides, the growth is 95.8% in [7], 103% in assay [8] and 95.4% in assay [9].

Consider `COc1cc2nc(-c3ccc(C(F)(F)F)cc3)cc(OCCN3CCC(O)CC3)c2cc1OC`, for which the growth in [1] is 35.4%; in assay [2] it was 41.2%; in [3] it was 80%; in assay [4], 51%; in assay [5], 88.3%; in assay [6], 85.4%. In addition, the growth in assay [7] is 42.1%; in assay [8], 93.8%; in [9] it was 79.1%.

Turning to `COc1ccc(/C=C(/c2ccccc2)[N+](=O)[O-])cc1`, the growth in assay [1] was -19.1% (active); in assay [2] it was -28% (active); in assay [3], -7.29% (active); in [4], -59.6% (active); in [5], -59.5% (active); in assay [6] it was 9.1% (active). Also, the growth in [7] is -26.1% (active); in assay [8], -96.5% (active); in [9], 14.4%.

Consider `CCc1c(Nc2ccc(C)cc2)[nH]c(N)nc1=S`, for which the growth in assay [1] was 94.4%; in assay [2] it was 115%; in assay [3], 101%; in assay [4], 98.9%; in assay [5] it was 107%; in assay [6], 111%. The growth in [7] is 104%; in assay [8], 119%; in [9] it was 94.8%.

`CC(=O)N1c2ccccc2NC2=C(C(=O)N(C)C2(C)C)C1C` (stereo unspecified): the growth in assay [1] was 16.7%; in assay [2] it was 12.6%; in assay [3] it was 65.8%; in [4] it was 62.5%; in assay [5], 55.2%; in [6], 55.4%. For the same molecule, the growth was 39.6% in [7], 18.1% in assay [8] and 20.4% in [9].

Take `COc1nc(N)nc(-n2c(-c3ccc(C)cc3)nc3ccccc32)c1NCc1ccc(C)cc1`: the growth in assay [1] is 80.5%; in assay [2], 81.2%; in assay [3], 94.1%; in assay [4] it was 88.5%; in [5] it was 95%; in [6], 110%. The growth was 80.1% in [7], 111% in assay [8], 83.6% in [9] and 90.1% in assay [10].

Consider `COc1ccc(C(O)c2cc3c(N)c(C(=O)Nc4ccccc4)sc3nc2C)cc1` (stereo unspecified), for which the growth in [1] was -15.3% (active); in [2] it was 5.81% (active); in [3], 8.92% (active); in [4] it was 27.1%; in assay [5], 42.6%; in assay [6], -9.84% (active). In addition, the growth in [7] was 12.6%; in assay [8] it was -16.7% (active); in assay [9], 3.96% (active).

With `Clc1nc(Cl)c2ncn(CCOCCn3cnc4c(Cl)nc(Cl)nc43)c2n1`, the growth in assay [1] is -75.9% (active); in [2] it was -52.8% (active); in [3], -83.2% (active); in [4] it was -85% (active); in assay [5] it was -86.1% (active); in assay [6], -98.3% (active). The growth is -95.6% (active) in assay [7], -97.4% (active) in assay [8] and -42.5% (active) in assay [9].

For the molecule `O=C1CCCN1c1cccc2cccnc12`, the growth is 101% in [1]; 102% in assay [2]; 103% in [3]; 109% in assay [4]; 110% in assay [5]; 114% in assay [6]. The growth was 107% in [7], 110% in assay [8] and 97.3% in assay [9].

With `C=C1C(=O)O[C@H]2[C@H]1CC/C(COC(=O)NCCc1c[nH]c3ccc(Cl)cc13)=C\CC[C@@]1(C)O[C@@H]21`, the growth in [1] is -4.62% (active); in [2], -31.9% (active); in assay [3] it was -43.6% (active); in assay [4], -11.3% (active); in assay [5], -80.8% (active); in assay [6] it was 96.4%. For the same molecule, the figures for the growth in assay [7], in [8] and in assay [9] were -83.9% (active), -96.4% (active) and 22.8%, respectively.

`O=C(Nc1cccc(Cl)c1)Oc1c(Br)c(Br)c(Br)c(Br)c1Br`: the growth in [1] was 107%; in [2], 73.2%; in [3], 88.9%; in assay [4], 102%; in [5], 95.4%; in assay [6], 62.6%. The growth in assay [7] is 107%; in assay [8], 88.5%; in [9] it was 84.3%; in assay [10] it was 96.4%.
